# Results published in paper PMC7862700, “An all-to-all approach to the identification of sequence-specific readers for epigenetic DNA modifications on cytosine”.
# Columns and labels:
# Assay in all cases: DAPPL (digital affinity profiling via proximity ligation, sequencing); 10 mM Tris-HCl pH 7.5, 50 mM NaCl, 1 mM DTT, 4% glycerol, room temperature, 30 min; GST-TFs on glutathione beads, 16-mer random dsDNA library, 0.1% formaldehyde crosslink after washing; high values mean tight binding
# FEV = molecular target: T1, FEV (Homo sapiens, UniProt Q99581 1-238); conditions: protein: recombinant; tags: N-terminal GST; dsDNA, one strand shown
# T1 sequence: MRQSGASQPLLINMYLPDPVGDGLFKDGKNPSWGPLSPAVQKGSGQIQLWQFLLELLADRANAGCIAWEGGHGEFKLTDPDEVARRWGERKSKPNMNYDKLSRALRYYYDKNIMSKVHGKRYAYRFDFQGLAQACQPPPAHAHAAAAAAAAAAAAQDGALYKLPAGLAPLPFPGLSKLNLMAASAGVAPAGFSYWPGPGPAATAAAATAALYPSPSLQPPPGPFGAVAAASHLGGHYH
# In short: (§1)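 Sequencing on an Illumina NextSeq500 followed washing, crosslinking with 0.1% formaldehyde, proximity ligation (BsaI/T4 ligase, 1 h, 37 °C) and PCR amplification of pools that had been incubated for 30 min at room temperature with 200 nmole of a random double-stranded 16-mer DNA library in Tris/NaCl/DTT/glycerol buffer. Each pool held DNA-barcoded human transcription factors, expressed in yeast as GST fusions and captured on glutathione beads, plus a tag-only sample. Binding signal is a hexamer's read frequency for a factor divided by its frequency in the tag-only sample.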
# ETV5 = ETV5 (Homo sapiens, UniProt P41161 1-510); conditions: protein: recombinant; tags: N-terminal GST; dsDNA, one strand shown
# In short: as §1
# HSF1 = HSF1 (Homo sapiens, UniProt Q00613 1-529); conditions: protein: recombinant; tags: N-terminal GST; chain copies: 3; dsDNA, one strand shown
# In short: as §1
# SPIC = molecular target: T2, SPIC (Homo sapiens, UniProt Q8N5J4 1-248); conditions: protein: recombinant; tags: N-terminal GST; dsDNA, one strand shown
# T2 sequence: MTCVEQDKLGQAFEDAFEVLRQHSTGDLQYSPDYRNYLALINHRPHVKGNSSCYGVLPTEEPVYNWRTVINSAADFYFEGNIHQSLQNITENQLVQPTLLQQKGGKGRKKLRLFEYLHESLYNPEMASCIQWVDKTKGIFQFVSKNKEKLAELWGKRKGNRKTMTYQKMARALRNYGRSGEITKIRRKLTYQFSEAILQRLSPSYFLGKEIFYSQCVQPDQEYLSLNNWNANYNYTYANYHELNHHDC
# In short: as §1
# ELF4 = ELF4 (Homo sapiens, UniProt Q99607 1-663); conditions: protein: recombinant; tags: N-terminal GST; dsDNA, one strand shown
# In short: as §1
# ELK4 = molecular target: T3, ELK4 (Homo sapiens, UniProt P28324-2 1-405); conditions: protein: recombinant; tags: N-terminal GST; dsDNA, one strand shown
# T3 sequence: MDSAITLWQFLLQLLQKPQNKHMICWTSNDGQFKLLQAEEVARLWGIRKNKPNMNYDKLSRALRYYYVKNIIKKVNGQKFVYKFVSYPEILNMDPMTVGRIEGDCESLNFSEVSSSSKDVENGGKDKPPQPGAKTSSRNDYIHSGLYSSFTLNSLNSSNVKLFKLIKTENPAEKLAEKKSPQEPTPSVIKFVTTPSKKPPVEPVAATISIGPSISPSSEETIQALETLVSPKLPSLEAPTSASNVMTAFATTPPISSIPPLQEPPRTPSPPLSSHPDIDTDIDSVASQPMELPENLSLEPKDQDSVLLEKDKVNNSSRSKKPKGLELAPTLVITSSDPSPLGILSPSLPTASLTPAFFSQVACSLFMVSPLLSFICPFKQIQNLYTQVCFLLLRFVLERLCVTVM
# In short: as §1
# ETV2 = molecular target: T4, ETV2 (Homo sapiens, UniProt O00321 1-342); conditions: protein: recombinant; tags: N-terminal GST; dsDNA, one strand shown
# T4 sequence: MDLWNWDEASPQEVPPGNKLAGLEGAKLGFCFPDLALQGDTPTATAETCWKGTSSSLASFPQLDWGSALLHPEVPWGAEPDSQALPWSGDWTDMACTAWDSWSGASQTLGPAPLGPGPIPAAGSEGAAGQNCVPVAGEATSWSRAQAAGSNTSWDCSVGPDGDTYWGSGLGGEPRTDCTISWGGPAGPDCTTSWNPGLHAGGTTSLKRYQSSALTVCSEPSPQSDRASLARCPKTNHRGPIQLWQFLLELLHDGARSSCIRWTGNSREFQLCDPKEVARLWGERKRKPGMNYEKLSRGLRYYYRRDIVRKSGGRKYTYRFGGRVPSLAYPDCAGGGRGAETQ
# In short: as §1
# ELF3 = molecular target: T5, ELF3 (Homo sapiens, UniProt P78545 1-371); conditions: protein: recombinant; tags: N-terminal GST; dsDNA, one strand shown
# T5 sequence: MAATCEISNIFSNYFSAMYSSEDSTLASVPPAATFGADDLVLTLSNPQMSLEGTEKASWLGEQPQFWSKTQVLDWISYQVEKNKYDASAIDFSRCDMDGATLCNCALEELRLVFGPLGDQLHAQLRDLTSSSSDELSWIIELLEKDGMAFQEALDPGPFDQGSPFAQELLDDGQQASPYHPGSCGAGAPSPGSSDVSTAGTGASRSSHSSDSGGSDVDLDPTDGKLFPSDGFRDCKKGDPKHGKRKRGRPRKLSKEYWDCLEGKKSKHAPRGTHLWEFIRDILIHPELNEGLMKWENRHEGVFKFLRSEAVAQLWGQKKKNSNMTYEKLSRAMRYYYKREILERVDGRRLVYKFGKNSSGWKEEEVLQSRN
# In short: as §1
# CRX = CRX (Homo sapiens, UniProt O43186 1-299); conditions: protein: recombinant; tags: N-terminal GST; dsDNA, one strand shown
# In short: as §1
# ETV1 = ETV1 (Homo sapiens, UniProt P50549 1-477); conditions: protein: recombinant; tags: N-terminal GST; dsDNA, one strand shown
# In short: as §1
# ERF = molecular target: T6, ERF (Homo sapiens, UniProt P50548 1-548); conditions: protein: recombinant; tags: N-terminal GST; dsDNA, one strand shown
# T6 sequence: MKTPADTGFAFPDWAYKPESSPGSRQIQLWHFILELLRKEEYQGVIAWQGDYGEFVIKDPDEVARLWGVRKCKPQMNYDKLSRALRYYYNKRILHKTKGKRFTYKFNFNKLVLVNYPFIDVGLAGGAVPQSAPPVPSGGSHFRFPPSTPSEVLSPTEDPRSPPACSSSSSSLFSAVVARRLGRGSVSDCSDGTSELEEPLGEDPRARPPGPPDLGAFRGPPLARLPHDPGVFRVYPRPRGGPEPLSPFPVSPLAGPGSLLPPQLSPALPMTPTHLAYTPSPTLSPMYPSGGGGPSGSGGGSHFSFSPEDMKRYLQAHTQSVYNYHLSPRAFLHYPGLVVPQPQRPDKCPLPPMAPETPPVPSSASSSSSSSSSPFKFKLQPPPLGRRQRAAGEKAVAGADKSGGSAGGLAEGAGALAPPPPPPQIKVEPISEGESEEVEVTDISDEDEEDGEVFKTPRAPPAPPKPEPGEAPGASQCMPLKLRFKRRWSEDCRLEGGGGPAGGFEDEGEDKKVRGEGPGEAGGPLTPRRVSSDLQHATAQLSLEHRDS
# In short: as §1
# ETV3L = molecular target: T7, ETV3L (Homo sapiens, UniProt Q6ZN32 1-361); conditions: protein: recombinant; tags: N-terminal GST; dsDNA, one strand shown
# T7 sequence: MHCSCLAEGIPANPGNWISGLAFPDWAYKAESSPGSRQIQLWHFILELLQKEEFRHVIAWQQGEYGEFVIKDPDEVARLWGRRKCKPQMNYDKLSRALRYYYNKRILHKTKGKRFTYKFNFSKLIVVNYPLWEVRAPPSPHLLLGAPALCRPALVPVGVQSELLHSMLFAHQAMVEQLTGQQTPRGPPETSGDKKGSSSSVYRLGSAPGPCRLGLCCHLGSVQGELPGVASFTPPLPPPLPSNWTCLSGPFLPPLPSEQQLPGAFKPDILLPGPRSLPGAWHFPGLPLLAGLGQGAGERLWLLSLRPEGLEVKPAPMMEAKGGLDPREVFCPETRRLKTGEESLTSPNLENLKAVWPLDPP
# In short: as §1
# ETS2 = molecular target: T8, ETS2 (Homo sapiens, UniProt P15036 1-469); conditions: protein: recombinant; tags: N-terminal GST; dsDNA, one strand shown
# T8 sequence: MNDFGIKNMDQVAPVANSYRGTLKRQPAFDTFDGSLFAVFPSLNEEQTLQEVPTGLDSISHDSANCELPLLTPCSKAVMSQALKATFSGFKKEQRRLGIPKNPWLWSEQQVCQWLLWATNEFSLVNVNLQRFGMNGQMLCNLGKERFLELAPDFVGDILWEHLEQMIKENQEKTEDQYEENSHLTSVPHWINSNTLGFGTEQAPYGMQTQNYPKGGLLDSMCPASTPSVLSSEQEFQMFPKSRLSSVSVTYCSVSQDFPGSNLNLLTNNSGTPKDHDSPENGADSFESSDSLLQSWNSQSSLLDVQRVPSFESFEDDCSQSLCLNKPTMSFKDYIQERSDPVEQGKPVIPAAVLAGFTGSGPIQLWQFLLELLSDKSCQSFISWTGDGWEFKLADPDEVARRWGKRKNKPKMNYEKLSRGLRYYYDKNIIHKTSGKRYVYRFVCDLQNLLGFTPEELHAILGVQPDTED
# In short: as §1
# SPDEF = molecular target: T9, SPDEF (Homo sapiens, UniProt O95238 1-335); conditions: protein: recombinant; tags: N-terminal GST; dsDNA, one strand shown
# T9 sequence: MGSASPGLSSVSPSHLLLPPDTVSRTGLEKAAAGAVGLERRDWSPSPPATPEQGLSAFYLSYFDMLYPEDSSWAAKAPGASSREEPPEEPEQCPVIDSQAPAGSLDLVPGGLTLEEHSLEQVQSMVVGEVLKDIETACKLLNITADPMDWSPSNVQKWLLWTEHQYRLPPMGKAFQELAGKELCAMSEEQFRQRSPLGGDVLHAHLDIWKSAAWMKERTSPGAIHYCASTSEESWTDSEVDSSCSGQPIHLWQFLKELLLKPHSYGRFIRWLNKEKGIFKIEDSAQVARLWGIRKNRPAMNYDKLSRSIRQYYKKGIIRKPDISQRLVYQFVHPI
# In short: as §1
# ETV7 = molecular target: T10, ETV7 (Homo sapiens, UniProt Q9Y603 1-341); conditions: protein: recombinant; tags: N-terminal GST; dsDNA, one strand shown
# T10 sequence: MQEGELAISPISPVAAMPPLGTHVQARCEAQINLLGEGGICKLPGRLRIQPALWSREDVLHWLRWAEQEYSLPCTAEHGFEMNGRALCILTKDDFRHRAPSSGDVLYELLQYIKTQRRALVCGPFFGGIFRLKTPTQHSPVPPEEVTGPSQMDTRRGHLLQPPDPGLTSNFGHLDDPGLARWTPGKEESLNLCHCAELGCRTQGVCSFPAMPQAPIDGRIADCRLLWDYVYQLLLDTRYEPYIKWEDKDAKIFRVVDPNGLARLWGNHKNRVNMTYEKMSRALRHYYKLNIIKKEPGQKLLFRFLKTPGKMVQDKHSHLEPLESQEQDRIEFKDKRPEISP
# In short: as §1
# ELF5 = molecular target: T11, ELF5 (Homo sapiens, UniProt Q9UKW6-2 1-255); conditions: protein: recombinant; tags: N-terminal GST; dsDNA, one strand shown
# T11 sequence: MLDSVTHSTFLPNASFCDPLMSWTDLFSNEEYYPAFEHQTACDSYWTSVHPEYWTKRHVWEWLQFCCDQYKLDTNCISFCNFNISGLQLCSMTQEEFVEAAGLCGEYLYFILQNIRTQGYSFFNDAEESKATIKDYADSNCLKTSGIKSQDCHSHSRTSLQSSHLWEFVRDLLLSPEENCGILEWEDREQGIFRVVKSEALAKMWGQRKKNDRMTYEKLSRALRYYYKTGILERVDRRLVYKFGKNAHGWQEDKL
# In short: as §1
# ETV3 = molecular target: T12, ETV3 (Homo sapiens, UniProt P41162-2 1-143); conditions: protein: recombinant; tags: N-terminal GST; dsDNA, one strand shown
# T12 sequence: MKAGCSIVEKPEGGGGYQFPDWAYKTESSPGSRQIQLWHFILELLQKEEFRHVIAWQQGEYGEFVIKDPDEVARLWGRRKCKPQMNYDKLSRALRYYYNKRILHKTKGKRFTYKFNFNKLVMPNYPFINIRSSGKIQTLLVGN
# In short: as §1
# ETV6 = ETV6 (Homo sapiens, UniProt P41212 1-452); conditions: protein: recombinant; tags: N-terminal GST; dsDNA, one strand shown
# In short: as §1
# ETV5, sequence (P41161 whole entry): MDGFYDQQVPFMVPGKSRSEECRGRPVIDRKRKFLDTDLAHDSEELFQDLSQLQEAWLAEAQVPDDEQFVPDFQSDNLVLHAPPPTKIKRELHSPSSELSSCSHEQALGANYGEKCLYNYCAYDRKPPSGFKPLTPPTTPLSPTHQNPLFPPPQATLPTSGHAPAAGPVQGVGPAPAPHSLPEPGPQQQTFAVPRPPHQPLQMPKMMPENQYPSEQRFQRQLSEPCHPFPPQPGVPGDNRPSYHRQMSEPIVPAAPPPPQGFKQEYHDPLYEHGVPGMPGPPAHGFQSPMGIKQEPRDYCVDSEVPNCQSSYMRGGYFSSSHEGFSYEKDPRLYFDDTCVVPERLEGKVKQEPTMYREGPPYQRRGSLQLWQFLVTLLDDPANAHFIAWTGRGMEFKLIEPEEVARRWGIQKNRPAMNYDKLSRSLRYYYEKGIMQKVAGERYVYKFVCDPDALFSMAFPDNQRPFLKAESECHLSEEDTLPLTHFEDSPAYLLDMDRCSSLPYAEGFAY
# HSF1, sequence (Q00613 whole entry): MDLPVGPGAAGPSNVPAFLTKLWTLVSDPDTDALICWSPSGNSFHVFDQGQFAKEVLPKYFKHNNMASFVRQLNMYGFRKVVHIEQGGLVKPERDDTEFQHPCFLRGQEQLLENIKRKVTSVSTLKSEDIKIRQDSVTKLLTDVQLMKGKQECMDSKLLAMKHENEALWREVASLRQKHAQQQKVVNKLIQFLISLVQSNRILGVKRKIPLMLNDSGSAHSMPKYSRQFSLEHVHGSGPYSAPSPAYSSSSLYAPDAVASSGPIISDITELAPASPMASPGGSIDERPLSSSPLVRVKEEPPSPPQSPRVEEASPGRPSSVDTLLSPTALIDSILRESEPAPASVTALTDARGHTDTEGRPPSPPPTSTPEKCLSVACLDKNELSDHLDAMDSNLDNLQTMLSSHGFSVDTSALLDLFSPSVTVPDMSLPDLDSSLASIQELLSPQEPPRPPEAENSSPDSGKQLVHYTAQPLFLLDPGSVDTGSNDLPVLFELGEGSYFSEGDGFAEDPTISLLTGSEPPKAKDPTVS
# ETV1, sequence (P50549 whole entry): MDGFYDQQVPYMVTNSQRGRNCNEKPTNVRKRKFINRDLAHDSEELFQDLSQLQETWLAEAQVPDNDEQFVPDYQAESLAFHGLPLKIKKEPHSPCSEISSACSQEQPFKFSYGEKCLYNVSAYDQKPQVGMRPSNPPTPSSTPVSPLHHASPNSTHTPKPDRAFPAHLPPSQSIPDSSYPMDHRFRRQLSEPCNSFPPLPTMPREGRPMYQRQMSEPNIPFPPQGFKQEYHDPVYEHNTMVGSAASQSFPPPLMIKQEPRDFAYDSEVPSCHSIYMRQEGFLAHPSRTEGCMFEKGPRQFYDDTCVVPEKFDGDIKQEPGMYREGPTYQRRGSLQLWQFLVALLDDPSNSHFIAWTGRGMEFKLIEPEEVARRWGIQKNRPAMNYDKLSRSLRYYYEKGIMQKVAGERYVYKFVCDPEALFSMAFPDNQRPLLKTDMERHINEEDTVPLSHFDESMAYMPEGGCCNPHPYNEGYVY
# ELF4, sequence (Q99607 whole entry): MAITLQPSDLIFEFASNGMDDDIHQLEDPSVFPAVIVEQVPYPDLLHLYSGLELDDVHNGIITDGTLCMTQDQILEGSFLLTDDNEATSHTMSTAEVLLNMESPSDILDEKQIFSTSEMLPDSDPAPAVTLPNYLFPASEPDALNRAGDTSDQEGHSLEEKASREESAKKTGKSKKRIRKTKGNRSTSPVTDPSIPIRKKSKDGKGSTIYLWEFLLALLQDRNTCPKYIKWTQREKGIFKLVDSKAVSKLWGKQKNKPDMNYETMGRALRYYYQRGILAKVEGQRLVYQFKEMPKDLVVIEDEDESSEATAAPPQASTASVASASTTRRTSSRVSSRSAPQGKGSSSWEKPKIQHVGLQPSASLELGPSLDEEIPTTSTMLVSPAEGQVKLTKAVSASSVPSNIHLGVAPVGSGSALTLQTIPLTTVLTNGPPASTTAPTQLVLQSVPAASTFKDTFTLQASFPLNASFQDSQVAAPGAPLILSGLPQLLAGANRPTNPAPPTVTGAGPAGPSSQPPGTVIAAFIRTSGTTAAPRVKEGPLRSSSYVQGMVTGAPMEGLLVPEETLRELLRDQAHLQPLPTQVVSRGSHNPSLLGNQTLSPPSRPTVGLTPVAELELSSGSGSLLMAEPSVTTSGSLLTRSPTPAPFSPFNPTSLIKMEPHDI
# ETV6, sequence (P41212 whole entry): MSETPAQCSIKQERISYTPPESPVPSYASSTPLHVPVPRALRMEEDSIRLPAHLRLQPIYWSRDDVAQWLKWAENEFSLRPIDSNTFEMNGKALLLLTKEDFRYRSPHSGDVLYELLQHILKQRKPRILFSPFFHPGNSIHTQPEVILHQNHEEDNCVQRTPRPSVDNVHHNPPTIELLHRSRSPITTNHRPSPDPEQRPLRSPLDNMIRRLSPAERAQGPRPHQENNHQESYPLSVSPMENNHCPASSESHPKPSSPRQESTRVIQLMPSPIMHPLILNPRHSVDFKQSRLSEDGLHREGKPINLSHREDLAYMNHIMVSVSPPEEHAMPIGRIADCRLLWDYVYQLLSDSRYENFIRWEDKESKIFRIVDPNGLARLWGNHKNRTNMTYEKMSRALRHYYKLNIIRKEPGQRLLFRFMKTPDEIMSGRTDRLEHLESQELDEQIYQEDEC
# CRX, sequence (O43186 whole entry): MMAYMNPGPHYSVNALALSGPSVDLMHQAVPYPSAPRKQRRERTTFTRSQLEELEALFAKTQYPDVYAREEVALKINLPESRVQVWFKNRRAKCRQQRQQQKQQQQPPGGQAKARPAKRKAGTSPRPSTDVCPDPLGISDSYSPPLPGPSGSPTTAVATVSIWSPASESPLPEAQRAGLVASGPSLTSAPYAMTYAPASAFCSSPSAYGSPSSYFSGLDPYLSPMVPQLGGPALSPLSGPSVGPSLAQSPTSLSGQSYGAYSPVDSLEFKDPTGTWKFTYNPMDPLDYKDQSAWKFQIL
sequence,measurement,setting,value
GCTTAT,binding signal,FEV,"1.21 fold enrichment (6-mer frequency, TF over GST control)"
same,binding signal,ETV5,"1.23 fold enrichment (6-mer frequency, TF over GST control)"
same,binding signal,HSF1,"1.89 fold enrichment (6-mer frequency, TF over GST control)"
same,binding signal,SPIC,"1.42 fold enrichment (6-mer frequency, TF over GST control)"
same,binding signal,ELF4,"1.23 fold enrichment (6-mer frequency, TF over GST control)"
same,binding signal,ELK4,"1.28 fold enrichment (6-mer frequency, TF over GST control)"
same,binding signal,ETV2,"1.11 fold enrichment (6-mer frequency, TF over GST control)"
same,binding signal,ELF3,"1.29 fold enrichment (6-mer frequency, TF over GST control)"
same,binding signal,CRX,"2.89 fold enrichment (6-mer frequency, TF over GST control)"
same,binding signal,ETV1,"1.35 fold enrichment (6-mer frequency, TF over GST control)"
same,binding signal,ERF,"1.31 fold enrichment (6-mer frequency, TF over GST control)"
same,binding signal,ETV3L,"1.23 fold enrichment (6-mer frequency, TF over GST control)"
same,binding signal,ETS2,"1.36 fold enrichment (6-mer frequency, TF over GST control)"
same,binding signal,SPDEF,"1.43 fold enrichment (6-mer frequency, TF over GST control)"
same,binding signal,ETV7,"1.43 fold enrichment (6-mer frequency, TF over GST control)"
same,binding signal,ELF5,"1.15 fold enrichment (6-mer frequency, TF over GST control)"
same,binding signal,ETV3,"1.2 fold enrichment (6-mer frequency, TF over GST control)"
same,binding signal,ETV6,"1.23 fold enrichment (6-mer frequency, TF over GST control)"
